In the library only some 2.7% were active in any assay of this set; here they are far more common.
CHT allo act: CHT positive allosteric modulators, primary screen, cell-based, membrane potential dye, choline EC20. High affinity choline transporter 1 (Homo sapiens), Q9GZV3. CHT-expressing cells; stronger effect = higher value; LV-AA mutant CHT in HEK293 cells. B-score at 10 µM. 310,000 tested, 0.49% active. AID 488977, 2010;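 active = initial fluorescence not abnormally high and integrated response B-score, plate-corrected, over 3 SD above library mean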
Target sequence (Q9GZV3 whole entry, looked up): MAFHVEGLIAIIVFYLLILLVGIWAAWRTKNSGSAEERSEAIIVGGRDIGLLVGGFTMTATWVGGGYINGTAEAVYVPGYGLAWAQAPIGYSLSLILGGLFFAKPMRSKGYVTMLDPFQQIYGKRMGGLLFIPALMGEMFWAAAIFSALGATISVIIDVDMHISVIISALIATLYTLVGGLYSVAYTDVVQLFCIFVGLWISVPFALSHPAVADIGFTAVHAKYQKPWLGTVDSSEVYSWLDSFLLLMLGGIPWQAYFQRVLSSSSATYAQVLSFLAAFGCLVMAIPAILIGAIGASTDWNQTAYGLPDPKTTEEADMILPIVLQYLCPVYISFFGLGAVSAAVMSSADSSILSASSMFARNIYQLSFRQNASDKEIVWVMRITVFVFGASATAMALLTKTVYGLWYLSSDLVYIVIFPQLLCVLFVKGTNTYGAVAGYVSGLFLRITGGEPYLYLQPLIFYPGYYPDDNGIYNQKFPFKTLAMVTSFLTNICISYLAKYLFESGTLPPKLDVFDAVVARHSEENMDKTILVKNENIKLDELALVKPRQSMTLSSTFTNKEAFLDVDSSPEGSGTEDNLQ
ANO1 block: TMEM16A chloride channel inhibitors, primary screen, cell-based, HTS. Anoctamin-1 (Mus musculus), Q8BHY3. HEK293 TMEM16A/YFP iodide influx fluorescence, ionomycin. normalized B-score (activity score, 25-100; higher = stronger inhibition) at 10 µM. 310,000 tested, 1.2% active. AID 588511, 2011;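 active = ratio plate-corrected score three or more library SD toward inhibition, starting fluorescence score within five deviations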;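 note: score derived from kinetic fluorescence span divided by baseline fluorescence per well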
CHT inh: inhibitors of human choline transporter CHT. B-score at 10 µM. CHT-expressing cells, membrane potential dye, choline response; stronger effect = lower value. High affinity choline transporter 1 (Homo sapiens), Q9GZV3. 310,000 tested, 0.86% active. AID 488975, 2010;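 active = B-score over 3 SD under the library average, and starting fluorescence ratio not unusually high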;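 note: choline stimulus applied at its EC90 after an EC20 pre-addition; B-score computed on integrated fluorescence ratio after choline addition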
TMEM16A act: TMEM16A chloride channel activators or potentiators, primary screen, cell-based, HTS; 340,000 tested, 0.3% active; HEK293 TMEM16A/YFP-H148Q/I152L, iodide quench fluorescence; stronger effect = lower value; B-score at 10 µM;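 active = fluorescence-ratio B-score plate-corrected deviation score at least 3 library SD below zero, with starting fluorescence score within 5 deviations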;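 note: channel opened by trigger with iodide after compound preincubation; score built on the fluorescence ratio of max minus min over baseline; more negative score means more quench and so TMEM16A activation or potentiation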
IDE cell activ: human IDE activators in live cells, primary screen, fluorescence polarization, HEK cells, FAbeta-B substrate. Insulin-degrading enzyme (Homo sapiens), P14735. FAbeta-B cleavage; 0% vehicle, 100% cell-free pure enzyme wells. 340,000 tested, 0.073% active. activation, % at 5.96 µM;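 active = activation above the mean of all tested compounds plus 3 SD, set per screening campaign, cut at about 17% in these data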
IDE cell inh: human IDE inhibitors in live cells, primary screen, fluorescence polarization, HEK cells, FAbetaB substrate; AID 434962, 2010; 320,000 tested, 0.41% active; inhibition, % at 5.59 µM; Insulin-degrading enzyme (Homo sapiens), P14735; FAbetaB cleavage;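 active = percent inhibition above the average of all tested compounds plus 3 SD, set per screening campaign, cut at about 16% in these data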;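 note: IDE supplied by intact live HEK cells; FP after avidin binding of uncleaved biotin substrate so inhibition keeps polarization high; 0% = DMSO wells and 100% = 60 µM reference IDE inhibitor Ii1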
TMEM16A reconf: TMEM16A chloride channel inhibitors, confirmation, cell-based, re-confirmation | AID 652189, 2013 | 2,300 tested, 39% active | shares compounds with ANO1 block | inhibition, % at 10 µM | HEK293 TMEM16A/YFP-H148Q, iodide quench fluorescence; ionomycin added to raise cell calcium;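 active = mean duplicate percent inhibition, scaled so buffer wells are 0 and the reference blocker 100, over three buffer SD above buffer mean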
TMEM16A Ca cntr: calcium mobilization in TMEM16A/YFP HEK293 cells, confirmation, counter-screen for TMEM16A inhibitor project; shares compounds with ANO1 block; Fluo4 calcium mobilization; calcium response (% of ionomycin), % at 10 µM; 2,300 tested, 2% active; AID 652231, 2013;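 active = duplicate-averaged calcium signal over 20% of the ionomycin maximum, relative to buffer baseline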;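 note: each well's signal is peak minus trough fluorescence divided by its pre-addition baseline; 0% = buffer wells and 100% = ionomycin wells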
Parental YFP cnt: iodide YFP quench changes in parental YFP-HEK293, counter-screen for TMEM16A inhibitor project, cell-based. shares compounds with ANO1 block. ionomycin. YFP ratio F(max-min)/F0 at 10 µM. 2,300 tested, under 10 active;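 active = yellow fluorescent protein signal ratio exceeding the buffer control mean by over 5 SD of those controls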;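 note: ratio is mean of duplicate wells from kinetic YFP trace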
ClC-1 rat inh: ClC-1 chloride channel inhibition, selectivity assay for TMEM16A inhibitor project, cell-based, voltage-dependent ClC-1 | shares compounds with ANO1 block | CHO ClC-1-YFP, iodide influx fluorescence quench; iodide control reads 0, buffer control 100 | ratio percent, % at 10 µM | 2,300 tested, under 10 active;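 active = duplicate-mean ratio percent above the mean of iodide-only control wells, which defines zero, plus 5 of their SD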;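 note: higher percent means stronger block of ClC-1 iodide influx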
Starred values were filed as active, the others as inactive; i = inactive; / = no result shown.

SMILES	CHT allo act	ANO1 block	CHT inh	TMEM16A act	IDE cell activ	IDE cell inh	TMEM16A reconf	TMEM16A Ca cntr	Parental YFP cnt	ClC-1 rat inh
NC(=O)C1CN(C(=O)c2cccc(S(=O)(=O)N3CCc4ccccc43)c2)c2ccccc2O1 (centres undefined)	/	/	/	i	8	7	/	/	/	/
Cc1ccc(-c2ccc(S(=O)(=O)N3CCN(C)CC3)cc2)cc1	i	100*	i	i	1	-6	i	i	-0.85	-10
O=C(O)Cn1cc(C(=S)N2CCOCC2)c2ccccc21	i	25*	i	i	6	2	i	i	-1.4	-5
CC(C)[C@H]1C(=O)Nc2ccccc2N1C(=O)N[C@@H](Cc1ccccc1)C(=O)N[C@@H](Cc1ccccc1)C(=O)O	i	i	i	i	2	3	/	/	/	/
COc1ccc(NC(=O)CN(c2cc(C)cc(C)c2)S(=O)(=O)c2c(C)noc2C)cc1	i	100*	i	i	6	4	i	i	-1.1	0
CCOC(=O)c1sc(N2C(=O)C(O)=C(C(=O)c3ccco3)C2c2cccc(Cl)c2)nc1C (centres undefined)	i	25*	i	i	0	3	i	i	-0.73	-8
CC1(C)CC(=O)C(CCC(=O)c2ccccc2)C(C)(C)N1 (centres undefined)	i	25*	i	i	-2	-9	i	i	-1.1	-14
Cc1ccc2c(c1)N(C(=O)CCC(=O)NC1CCN(Cc3ccccc3)CC1)CC(C)O2 (centres undefined)	i	i	i	i	6	-4	/	/	/	/
CCN(C(=O)COC(=O)Cn1c(=O)oc2ccccc21)c1c(N)n(Cc2ccccc2)c(=O)[nH]c1=O	/	/	/	i	2	/	/	/	/	/
C=CCc1ccc(OCC(O)CN2CCN(c3ccccc3OC)CC2)c(OC)c1 (centres undefined)	i	i	i	/	1	3	/	/	/	/
CC(=O)c1ccc(NC(=O)c2ccc3c(=O)n4c(nc3c2)CCCCC4)cc1	i	i	i	i	-6	3	/	/	/	/
Cc1noc(C)c1COC(=O)c1cc(C)n(-c2ccccc2)c1C	i	25*	i	i	7	-4	22%*	i	-0.99	-12
O=C(Nc1cccc(C(F)(F)F)c1)c1ccc(Cn2cc(Br)cn2)o1	i	100*	i	i	-7	13	49%*	i	-1.1	-12
CC(NC(=O)C1CCC1)c1ccc2c(c1)OCO2 (centres undefined)	i	25*	i	i	-7	-4	i	i	-0.89	-5
O=S(=O)(Nc1ccccc1OC(F)F)c1ccc(S(=O)(=O)N2CCCC2)cc1	/	/	/	i	0	-2	/	/	/	/
CCCOc1ccc(NC(=O)C2CC(=O)N3CCCN=C3S2)cc1 (centres undefined)	i	25*	i	i	-3	-3	i	i	-1.1	-16
CC(C)(C)NC(=O)COC(=O)c1snc(C(=O)NC2CCCCC2)c1N	i	100*	i	i	2	1	i	i	-0.99	-20

Screening data deposited in PubChem BioAssay by several laboratories.
